Experimental data from PubChem BioAssay AID2280 (The Scripps Research Institute Molecular Screening Center, 2010).
The whole screen tested about 320,000 compounds, of which about 1,400 (0.44%) were called active. The list comes from a sample in which actives are over-represented; it also holds similar structures and randomly drawn compounds. Unmarked numbers belong to inactive results.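 Rule for the calls: active = percent inhibition above a per-plate cutoff, the plate mean of test compounds plus 3 SD (cut at about 30% in these data); inactive = the rest.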

target: Female germline-specific tumor suppressor gld-1 (Caenorhabditis elegans) (UniProt Q17339); test: GLD-1/TGE RNA complex disruptors, primary screen, biochemical, fluorescence polarization (AID 2280); details: purified GLD-1 + fluorescein TGE RNA, at 5.96 µM, stronger effect = higher value;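 note: 0% = DMSO wells with GLD-1 and probe and 100% = wells lacking GLD-1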
Sequence (Q17339 whole entry, looked up): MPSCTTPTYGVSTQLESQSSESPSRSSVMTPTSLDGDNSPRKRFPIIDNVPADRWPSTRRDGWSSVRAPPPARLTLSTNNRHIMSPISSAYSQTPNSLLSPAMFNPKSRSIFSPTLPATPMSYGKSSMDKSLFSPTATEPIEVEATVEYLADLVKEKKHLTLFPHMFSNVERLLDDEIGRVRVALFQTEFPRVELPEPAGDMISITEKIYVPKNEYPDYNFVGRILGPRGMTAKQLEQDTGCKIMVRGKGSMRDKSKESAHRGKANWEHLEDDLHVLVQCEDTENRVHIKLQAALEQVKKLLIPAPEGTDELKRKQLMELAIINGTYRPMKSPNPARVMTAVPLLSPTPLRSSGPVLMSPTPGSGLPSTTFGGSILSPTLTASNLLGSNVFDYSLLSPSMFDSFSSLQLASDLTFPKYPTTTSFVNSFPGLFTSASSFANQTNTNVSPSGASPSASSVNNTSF

Structure (SMILES) | inhibition
COc1ccc(Cl)cc1NC(=O)C(C)N1CCc2ccccc21 (centres undefined) | -0.08%
NS(=O)(=O)c1ccc(N=Nc2c(O)[nH]c3ccc(Br)cc23)cc1 | 15.6%
COc1ccc(N2C(=O)c3cccc4cccc(c34)C2=O)nn1 | 13.5%
CCOc1ccc(NC(=O)c2cccc3c2C(=O)N(CC2CCCO2)C3)cc1 (centres undefined) | 2.1%
Oc1[nH]c2ccc(Br)cc2c1N=Nc1nn[nH]n1 | 9.48%
Cc1cccc(N=C2NC(=O)CS2)c1C | 5.66%
CNC(=O)c1[nH]cnc1C(=O)N[C@@H](CC(C)C)C(=O)OCc1ccccc1 | 10.1%
CCCn1c(C(C)Nc2nc(-c3ccc(C)cc3)cs2)nc2cc(Cl)c(N3CCCCC3)cc21 (centres undefined) | 2.12%
COc1cccc(Nc2ncccc2C(=O)O)c1 | 3.26%
O=c1cc(CO)oc(C(Nc2cccc(C(F)(F)F)c2)c2ccccn2)c1O (centres undefined) | 75.6% (active)
COc1ccccc1C(=O)NCCC(=O)NCC(c1ccco1)N1CCCCC1 (centres undefined) | 3.67%
O=C(O)c1ccc2c3c(cccc13)C(=O)N(OS(=O)(=O)c1ccccc1)C2=O | 13.8%
Cc1ccc(C)c(S(=O)(=O)N2CCN(C(=O)Nc3ccccc3)CC2)c1 | 34.2% (active)
Cc1ccc(NC(=O)c2ccc(Cl)nc2)cc1S(=O)(=O)N1CCOCC1 | -0.28%
O=C(C1=C(O)C(=O)N(c2ncccn2)C1c1cccs1)c1ccco1 (centres undefined) | 110% (active)
COc1cccc2cc(C(C)N(CCCN3CCOCC3)C(=O)Nc3ccc(Cl)cc3)oc12 (centres undefined) | 2.92%
COc1ccc(Cc2nnc(N/N=C/c3ccccc3O)[nH]c2=O)cc1OC | 2.1%
O=C1CN(C(=O)COC(=O)c2cnc(Cl)c(Cl)c2)c2ccccc2N1 | 6.14%
CCCCC1=CC2=CC(=O)C(C)(OC(=O)CC)C(=O)C2=CN1CCCOC(C)C (centres undefined) | 22.9%
O=C(NCCc1ccccc1)C1CCN(S(=O)(=O)c2ccc(Br)s2)CC1 | 4.67%
COc1ccc2c(CC(=O)N3CCc4cc(OC)c(OC)cc4C3)coc2c1 | 5.21%
CC(C)N(C)C(=O)CCc1nnc(CCc2c[nH]c3ccccc23)o1 | 7.03%
Cc1cccc(-n2ncc3c(=O)[nH]c(SCC(=O)Nc4cc(C)on4)nc32)c1 | 2.41%

Structure (SMILES) | inhibition
COc1ccc(/C=C(\C#N)c2c[nH]c3ccccc23)cc1 | 8.67%
Cc1cc2nc3c(=O)n(Cc4ccccc4)c(=O)[nH]c3nc2cc1N | 190% (active)
COc1ccc(NC(=O)C(C)SCc2ccccc2)cc1 (centres undefined) | 4.3%
C=CCOc1cccc(C2C(C(=O)c3ccc(C)o3)=C(O)C(=O)N2CCCn2ccnc2)c1 (centres undefined) | 5.89%
CN1c2ccc(C=O)c3c(C=O)ccc(c23)N(C)C1(C)C | 134% (active)
O=C(NCC(c1cccs1)N1CCOCC1)c1cc(Cl)ccc1[N+](=O)[O-] (centres undefined) | 1.88%
COc1ccccc1CNS(=O)(=O)CC12CCC(CC1=O)C2(C)C (centres undefined) | -1.89%
Cc1sc2ncnc(SCC(=O)Nc3ccc(CN4CCCC4)cc3)c2c1C | -0.9%
N#C/C(=C(\O)CCl)c1nnc2n1CCCCC2 | -10.3%
CC(C)CCn1c(=O)c2c(nc3n2CCCN3Cc2ccccc2)n(C)c1=O | 2.24%
Cc1ccc(N(Cc2cc(=O)[nH]c3ccccc23)C(=O)CCl)cc1 | 0.28%
O=C1NC[C@@H](c2ccccc2)OC(=O)[C@H](Cc2ccc(F)cc2)CC/C=C/C[C@H]1CC(=O)N(CCO)Cc1ccccc1 | 3.17%
COCCNC(=O)Nc1ccc2nc(-c3ccco3)c(-c3ccco3)nc2c1 | 69.3% (active)
COC(=O)CCCC1=CC2=C(c3ccccc3)C(=O)C(C)(OC(=O)C3CCCC3)C(=O)C2=CN1c1ccc(OC)cc1 (centres undefined) | 7.24%
N#CCc1ccc(NC(=O)c2ccccc2C(=O)Nc2ccc(CC#N)cc2)cc1 | -0.7%
Cc1ccc(C(=O)NCC(=O)OCC(=O)Nc2cccc(S(=O)(=O)N3CCCC3)c2)cc1C | 7.23%
CCCCc1ccc(S(N)(=O)=O)cc1 | 6.14%
CCCCCCCCc1c(O)nc(-n2[nH]c(C)c(CCO)c2=O)[nH]c1=O | 3.56%
CCN1CC=C2C(C#N)=C(N)C(C#N)(C#N)[C@H](c3ccoc3)[C@H]2C1 | 106% (active)
C[C@H](NC(=O)c1nc[nH]c1C(=O)N[C@@H](C)C(=O)OC(C)(C)C)C(=O)OC(C)(C)C | 0.74%
CC(=O)N/C(=N/c1nc(C)cc(C)n1)Nc1ccc(F)cc1F | -1.91%
CCC(C)[C@@H](C(=O)N1CCNCC1)n1cc(CCCCN)nn1 (some centres undefined) | 3.86%
COc1ccccc1N1CC(C(=O)NCCN2C(=O)S/C(=C\c3cccnc3)C2=O)CC1=O (centres undefined) | 4.79%

Structure (SMILES) | inhibition
COc1ccc(OCCCC(=O)Nc2cccc(S(=O)(=O)N3CCCCCC3)c2)cc1 | 6.95%
CC1CCN(C(=O)Cn2nnnc2CN2CCOCC2)CC1 | 0.79%
O=C(COC(=O)[C@H](Cc1ccccc1)NC(=O)c1cccs1)Nc1cc(F)ccc1F | 8.92%
O=C(OCC1OC(Oc2ccc(O)cc2)C(O)C(O)C1O)c1ccccc1 (centres undefined) | 2.13%
CN(C)C=NC(=O)c1cccn1-c1ncc(C(F)(F)F)cc1Cl | 3.24%
Cc1nn(C(=O)c2ccoc2C)c(N)c1-c1ccccc1 | 126% (active)
O=C(OCC1O[C@@H](OC(=O)c2cc(O)c(O)c(O)c2)[C@@H](OC(=O)c2cc(O)c(O)c(O)c2)[C@@H](OC(=O)c2cc(O)c(O)c(O)c2)[C@@H]1OC(=O)c1cc(O)c(O)c(O)c1)c1cc(O)c(O)c(O)c1 (some centres undefined) | 34.6% (active)
COc1ccc(Nc2nc(-c3cccnc3)nc3ccccc23)cn1 | 100% (active)
COc1ccc(C(C(=O)NC(C)(C)C)N(Cc2ccc(F)cc2)C(=O)CCC(=O)Nc2cc(C)on2)cc1 (centres undefined) | 3.47%
COc1ccc(Cl)cc1NC(=O)COC(=O)c1ccc(Br)o1 | -3.63%
O=C1CCC(=O)N(c2ccccc2)N1 | 3.62%
O=S(=O)(c1ccc(-c2ccno2)s1)N1CCCCC1 | 0.96%
Cc1ccc(-c2nnc(Nc3ccc(C(=O)N(C)C)cc3)c3ccccc23)cc1S(N)(=O)=O | 6.66%
COc1ccccc1-n1c(SCC(=O)Nc2cccc(C(=O)O)c2)nnc1-c1ccccc1O | 6.18%
N#C/C(=C/c1cccc([N+](=O)[O-])c1)c1nnc2n1CCCCC2 | -1.89%
O=C(C1=C(O)C(=O)N(CCOCCO)C1c1ccccn1)c1cccs1 (centres undefined) | 5.95%
O=C(COC(=O)Cn1cnc2ccccc21)Nc1cccc2c1C(=O)c1ccccc1C2=O | 78.6% (active)
COc1ncnc2c1N=C1CC(C)(C)CC(N)=C1S2 | 112% (active)
C=CCSc1nnc(N2C(=O)C(O)=C(C(=O)c3ccco3)C2c2ccc(F)cc2)s1 (centres undefined) | 44.5% (active)
Cc1ccccc1Nc1nc(N)nc(CN2CCN(c3ccccn3)CC2)n1 | 2.81%
CCN(c1ccc2c(c1)OCO2)S(=O)(=O)c1cc(Br)cc2c1N(C(=O)C1CC1)CC2 | 2.82%
CCN1CCN(c2ccc(S(=O)(=O)N3CCCCC3)cc2NC(=O)Cc2c(Cl)cccc2Cl)CC1 | -0.26%
Cc1ccc(O)c(NC(=O)c2cc(-c3ccco3)on2)c1 | 1.89%

Structure (SMILES) | inhibition
COc1cccc(NC(=O)CN(C)CC(=O)c2c(N)n(Cc3ccccc3)c(=O)n(C)c2=O)c1 | 3.38%
COCCN1C=C2C(=O)C(C)(OC(=O)C3CCCC3)C(=O)C=C2C=C1c1ccsc1 (centres undefined) | 23.1%
O=S(=O)(c1ccc(Cl)s1)N1CCC2(CC1)OCCO2 | -2.17%
Cc1ccc(NC(=O)C(=O)NCc2ccc(/C=N/NC(=O)c3c(C)nc4cc(C)ccn34)o2)cc1 | 1.79%
CCCCN(C(=O)CSCC(=O)Nc1ccc(OC)cc1)c1c(N)n(CCC)c(=O)[nH]c1=O | 4.96%
CC(=O)c1nnn(-c2ccc(Cl)cc2C#N)c1C | 2.27%
O=S(=O)([N-]c1nc2ccccc2nc1-[n+]1ccc(Cc2ccccc2)cc1)c1ccc(Br)s1 | 94.1% (active)
N#C[C@]1(S(=O)(=O)c2ccccc2)C[C@@H]2ON=C(c3cccc(Br)c3)[C@@H]2C1 | -1.68%
COC(=O)CN1C(=O)N/C(=C/c2ccc(OC)c(C)c2OC)C1=O | 9.69%
COc1ccc(Nc2cc(Cl)ccc2C(=O)O)cn1 | 66.1% (active)
CC(C(=O)NCC1CCCCC1)N(C)Cc1cccc(Cl)c1 (centres undefined) | 4.56%
Cc1cc2ccccc2n1CCC(=O)O | 50.2% (active)
COC(=O)C1=CN(Cc2ccc(OC)cc2)C=C(C(=O)OC)C1c1ccc(O)c(OC)c1 | 4.18%
CC(NC(=O)CSc1nc2c(cc1C#N)CN(C)CC2)c1ccccc1 (centres undefined) | 35.9% (active)
CC1CCCCC1NC(=O)Cn1c(=O)cnc2ccccc21 (centres undefined) | -4.13%
COc1cc(OC)cc(-c2c(C#Cc3ccsc3)c3cc(-c4ccc(OC)cc4F)ccc3n2C)c1 | -36.1%
COC(=O)C1CCN(C(=O)c2cc(=O)[nH]c3ccccc23)CC1 | 4.47%
O=C(CCN1CCc2ccccc2C(O)(c2ccccc2)C1)c1ccc2c(c1)OCCO2 (centres undefined) | 8.71%
CC[C@]1(O)C[C@@H]2CN(CCc3c([nH]c4ccccc34)[C@@](C(=O)OC)(c3cc4c(cc3OC)N(C)[C@H]3[C@@](O)(C(=O)OC)[C@H](OC(C)=O)[C@]5(CC)C=CCN6CC[C@]43[C@@H]65)C2)C1 | 35.9% (active)
Cc1nn(Cc2ccccc2)c(C)c1CNC(=O)c1ccc(F)c(S(=O)(=O)N2CCOCC2)c1 | 103% (active)
